# LYPLA2 inh: blocks human lysophospholipase 2, a PME1 counter-screen; O95372; recombinant LYPLA2, FP-Rh probe fluorescence polarization; inhibition, % at 5.9 µM; hit rate 0.38% among 320,000;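 active means inhibition above the screen-wide mean plus 3 SD, limit set per campaign, cut at about 26% in these data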;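 further: 0% = LYPLA2 with DMSO and 100% = wells lacking LYPLA2 enzyme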
# GSTO1 inh: counter-screen for RBBP9 inhibitors: inhibitors of human GSTO1 | P78417 | recombinant GSTO1, activity-based probe fluorescence polarization | inhibition, % at 5.96 µM | hit rate 1.1% among 300,000 | AID 1974;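 active means inhibition above the campaign mean inhibition plus 3 SD, cut at about 35% in these data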;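 further: 0% = GSTO1-1 with DMSO and 100% = wells lacking GSTO1-1 enzyme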
# PME-1 primary: blocks human protein phosphatase methylesterase 1; Q9Y570; recombinant PME-1, FP-Rh probe fluorescence polarization; inhibition, % at 5.9 µM; hit rate 0.53% among 320,000; AID 2130;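 active means inhibition above the campaign mean of all compounds plus 3 SD, cut at about 26% in these data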;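 further: competitive labeling of PME-1 active site by serine hydrolase directed probe; 0% = PME-1 with DMSO and 100% = wells lacking PME-1 enzyme; inhibitors block probe labeling so polarization falls and inhibition rises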
# LYPLA1 counter: LYPLA1 (human) inhibition in PME1 counter-screen | O75608 | recombinant LYPLA1, FP-Rh probe fluorescence polarization | inhibition, % at 5.9 µM | hit rate 0.16% among 320,000 | AID 2174;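 active means inhibition above the mean of all tested compounds plus 3 SD, set per campaign, cut at about 14% in these data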;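 further: inhibitors block serine hydrolase probe labeling of LYPLA1 so polarization falls; 0% = enzyme with DMSO and 100% = wells lacking LYPLA1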
# Fam108B inh: blocks mouse Fam108B hydrolase in RBBP9 counter-screen | AID 1947 | recombinant Fam108B, FP-Rh probe fluorescence polarization | inhibition, % at 9.51 µM | hit rate 0.33% among 300,000;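 active means inhibition above the screen mean inhibition plus 3 SD, computed separately per campaign, cut at about 18% in these data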;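 further: inhibitors lower polarization as less probe binds the enzyme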
# PAD4 inh: inhibitors of human PAD4 | recombinant PAD4, RCA probe fluorescence polarization | AID 485272 | hit rate 0.41% among 330,000 | Q9UM07 | inhibition, % at 6.36 µM;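 active means percent inhibition above a cutoff equal to the mean of all tested compounds plus 3 SD, cut at about 15% in these data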;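 further: 0% = PAD4 with RCA probe and DMSO and 100% = probe without PAD4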
# Target sequence (Q9UM07 whole entry, looked up): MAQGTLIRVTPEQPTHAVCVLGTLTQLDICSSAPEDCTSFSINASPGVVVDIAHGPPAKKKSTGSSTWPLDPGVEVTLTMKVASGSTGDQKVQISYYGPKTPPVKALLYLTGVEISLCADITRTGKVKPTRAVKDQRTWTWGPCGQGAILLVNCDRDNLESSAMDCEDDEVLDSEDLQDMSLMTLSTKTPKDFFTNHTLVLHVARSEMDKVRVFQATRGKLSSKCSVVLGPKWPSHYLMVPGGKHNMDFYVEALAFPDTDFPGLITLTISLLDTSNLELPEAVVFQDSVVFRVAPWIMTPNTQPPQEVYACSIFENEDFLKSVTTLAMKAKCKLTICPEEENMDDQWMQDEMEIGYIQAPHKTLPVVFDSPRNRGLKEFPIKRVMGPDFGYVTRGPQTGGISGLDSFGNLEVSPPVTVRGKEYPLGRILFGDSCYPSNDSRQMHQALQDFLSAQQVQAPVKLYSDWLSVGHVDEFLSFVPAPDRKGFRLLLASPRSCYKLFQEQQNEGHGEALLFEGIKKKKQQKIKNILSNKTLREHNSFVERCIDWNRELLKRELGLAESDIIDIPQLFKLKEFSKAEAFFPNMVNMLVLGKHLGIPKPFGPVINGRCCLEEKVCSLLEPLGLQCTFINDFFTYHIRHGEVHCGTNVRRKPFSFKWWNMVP
# GSTO1 confirm: confirmation of human GSTO1 inhibitors. recombinant GSTO1, probe fluorescence polarization. hit rate 54% among 2,400. shares compounds with GSTO1 inh. inhibition, % at 5.96 µM;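 active means inhibition above the primary screen's cutoff, its mean inhibition plus 3 SD, cut at about 35% in these data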;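 further: loss of polarization as inhibitors block binding of rhodamine sulfonate ester activity probe; 0% = GSTO1 with DMSO and 100% = wells lacking GSTO1 enzyme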
# GSTO1 ABPP inh: blocks recombinant human glutathione S-transferase omega 1; shares compounds with GSTO1 inh; recombinant GSTO1, gel ABPP SE-Rh probe fluorescence; inhibition, % at 1 µM; hit rate 30% among 130;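 active means inhibition of the enzyme GSTO1 above about 75%, limit read from the data; inactive means inhibition below that limit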
# * hit, by the source's call; nt = not tested or not shown. Only some compounds are listed: those with a hit (about 1.8% of all), similar ones and a draw of the others.
SMILES,LYPLA2 inh,GSTO1 inh,PME-1 primary,LYPLA1 counter,Fam108B inh,PAD4 inh,GSTO1 confirm,others
COc1cc(C2CC(c3cccs3)=NN2C(=O)CCl)ccc1OC(F)F (centres undefined),1,94*,-1,-2,-3,2,97*,
CCN(CC(=O)NCc1ccc(Cl)cc1)C(=O)c1sccc1C,nt,nt,nt,nt,nt,-3,nt,
COc1ccc(S(=O)(=O)N2CC(C)OC(C)C2)cc1C(=O)N1CCCCC1 (centres undefined),-7,-4,-4,-5,-7,-1,nt,
O=C(O)c1cccc(N2C(=O)c3cc([N+](=O)[O-])cc4cc([N+](=O)[O-])cc(c34)C2=O)c1,3,71*,8,-1,15,42*,40*,
CC1=NN(c2ccccc2)C(=O)C1N=Nc1ccc(C)cc1 (centres undefined),1,2,-2,1,-2,0,nt,
COc1ccc(NCc2ccsc2)cc1,1,1,-3,0,3,-1,nt,
COc1ccc(CCNC(=O)COC(=O)c2cncc(Br)c2)cc1OC,nt,nt,nt,nt,nt,6,nt,
O=S(=O)(c1ccc(OCC2CO2)cc1)c1ccc(OCC2CO2)cc1 (centres undefined),3,92*,2,1,-3,2,90*,GSTO1 ABPP inh=31
N#Cc1ccc(C(=O)OCC(=O)Nc2cccnc2Cl)cc1,3,nt,-4,3,nt,1,nt,
COC(=O)CCC(=O)OC1(C)C(=O)C2=CN(C(CO)CO)C(c3ccc(OC)cc3)=CC2=C(Br)C1=O (centres undefined),-2,49*,1,0,3,-2,51*,
Cc1cc(O)cc(C)c1Cl,8,8,-5,1,8,5,nt,
CCOc1ccc(C(=O)NC(=S)Nc2ccc(N3CCCCC3)cc2)cc1[N+](=O)[O-],16,5,9,-3,16,-9,nt,
Cc1ccc(NCc2ccccc2OCc2ccccc2F)cc1,4,7,-2,-1,3,-5,nt,
Cc1ccccc1C(=O)Nc1ccnn1C1CCN(C2CCSCC2)CC1,4,4,-1,2,0,-4,nt,
COc1ccc2c(c1)c1nc3n(c(=O)c1n2CC(=O)Nc1cc(C)[nH]n1)CCS3,6,92*,-4,2,2,0,4,
Cc1ccc(S(=O)(=O)c2nc(S(C)(=O)=O)sc2N2CCC3(CC2)OCCO3)cc1,5,63*,5,4,3,4,5,
Cc1ccc(C)c(NC(=O)CSc2nnc(-c3n[nH]c4ccccc34)o2)c1,-5,39*,-12,-3,-3,-4,29,
Nc1c(C(=O)NCc2ccco2)sc2nc3c(cc12)C(=O)CCC3,-6,47*,2,2,12,-6,23,
O=C(Nc1ccc(Cl)cc1)c1cccc(NC2=NC3CS(=O)(=O)CC3S2)c1 (centres undefined),7,3,-1,9,0,1,nt,
O=C1C=C(NCCN2CCOCC2)C(=O)c2cnccc21,2,84*,12,-4,12,41*,82*,
CN(C)c1ccc(C=Nc2ccccc2)cc1,1,2,-3,1,-1,-2,nt,
O=C1C(=Cc2ccco2)C(=O)c2ccccc21,8,38*,3,0,7,-2,27,
Cc1ccc(NS(=O)(=O)c2cccc(C(=O)NCC3CCCO3)c2)cc1 (centres undefined),0,5,5,1,2,-3,nt,
CC(=O)c1ccc(N(CC(=O)NC2CCCC2)C(=O)CNC(=O)c2cccs2)cc1,-3,-2,-3,2,-9,-8,nt,
Cc1c(C(=O)NC2CC(=O)N(c3ccc4c(c3)OCCO4)C2)cccc1[N+](=O)[O-] (centres undefined),-3,-3,-1,0,0,-1,nt,
SMILES,LYPLA2 inh,GSTO1 inh,PME-1 primary,LYPLA1 counter,Fam108B inh,PAD4 inh,GSTO1 confirm,others
CN1CCc2cccc3c2C1Cc1ccc(O)c(O)c1-3 (centres undefined),0,93*,-5,-7,0,-2,9,
COc1cc(/C=N/NC(=O)c2cc(-c3ccco3)nc3ccccc23)cc(OC)c1O,-8,21,0,-7,10,1,nt,
CCCCN(C(=O)CSc1nc2ccccc2n1CC)C1CCS(=O)(=O)C1 (centres undefined),6,nt,2,1,nt,4,nt,
O=[N+]([O-])c1ccccc1C1Nc2cccc3cccc(c23)N1,-1,49*,6,0,8,-8,15,
Cc1cc(NC(=O)c2cccc(S(=O)(=O)N3c4ccccc4CC3C)c2)no1 (centres undefined),4,0,1,-4,-2,3,nt,
Nc1c(C(=O)OCC2CCCO2)c2nc3ccccc3nc2n1C1CCCCC1 (centres undefined),-4,67*,2,-2,0,-14,13,
COc1ccc(NC(=O)c2onc(C)c2Cl)cc1OC,3,39*,4,-1,3,2,7,
O=C(CCl)Nc1cccc(S(=O)(=O)NC2=NCCC2)c1,0,99*,-7,0,2,-2,99*,
COc1cc2c(ccc3cc(OC)c(OC)c(O)c32)cc1O,9,55*,2,1,5,-2,45*,
COc1ccc(/C=C2/CCc3ccccc3C2=O)cc1OC,9,-1,6,-2,1,4,nt,
CCOc1cccc(CNc2ccc(O)cc2)c1OCc1ccc(Cl)cc1,5,76*,22,-1,17,-11,4,
N#C/C(=C\c1coc2ccccc2c1=O)C(N)=S,-6,5,-4,1,-6,-3,nt,
COCCN1C=C2C(=O)C(C)(OC(=O)C3CCCC3)C(=O)C(c3ccccc3)=C2C=C1CCCC(=O)OC (centres undefined),-4,45*,8,-3,3,-6,26,
Cn1cnnc1SC/C(O)=C(\C#N)c1nc2ccccc2[nH]1,2,3,8,1,0,0,nt,
COC(=O)c1ccc(OCC(=O)NC2CCCCCC2)cc1,-4,-10,-1,-8,-1,-5,nt,
CN(C)CCCN(C(=O)c1ccc([N+](=O)[O-])o1)c1nc2cc3c(cc2s1)OCO3,4,24,3,1,4,-2,nt,
Cc1cc(C(=O)NNC(=O)c2ccc(Cl)cc2)no1,3,48*,5,0,3,-1,7,
Cc1cc(C)cc(-n2c(C)cc(C(=O)CSc3nnnn3C)c2C)c1,8,49*,0,1,1,-8,43*,
COC(=O)CCC(=O)OC1(C)C(=O)C2=CN(CCN3CCOCC3)C(c3ccc(OC)cc3)=CC2=C(Br)C1=O (centres undefined),9,56*,-1,3,6,0,65*,
CCOc1ccc(NC(=O)C2C(c3ccccc3)C2(Cl)Cl)cc1 (centres undefined),-6,-1,0,-4,0,2,nt,
COc1ccc(C2CC(c3cccs3)=NN2C(=O)CCl)cc1OC (centres undefined),4,90*,-1,0,2,3,96*,
CN1CCC(=C2c3ccccc3C(O)c3ccccc32)CC1 (centres undefined),-5,-4,-1,2,3,-2,nt,

# Screens from PubChem.
